High-throughput results (PubChem BioAssay)
JMJD2A Tudor: JMJD2A Tudor domain (human) inhibition; AlphaScreen JMJD2A-Tudor / H3K4me3 peptide binding; AID 504339; O75164; Potency, µM (top dose mostly 114 µM), for the others: at the highest dose activity change, negative = inhibition, actives largely listed as inhibitors; 390,000 tested, 4.4% active; further: on the % scale 0 is the no-effect control and ±100 the full control effect; nearly all actives have a fitted effect of over 50% in size
BAZ2B inh: inhibitors of human BAZ2B bromodomain | 360,000 tested, 4.4% active | Q9UIF8 | AlphaScreen BAZ2B-H3K14Ac peptide displacement | Potency, µM (doses to about 114 µM), without a hit: at the highest dose activity change, negative = inhibition, most hits filed as inhibitors | AID 504333; further: on the % scale 0 is the no-effect control and ±100 the full control effect; nearly all actives have a fitted effect of over 60% in size
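Inhibition is scored as reduced AlphaScreen emission. The BAZ2B/b-H3(5-23)K14Ac complex (50 nM each) in PBS pH 7.4, 0.01% Tween-20 meets compound (up to 110 uM) for 30 min at RT before bead addition.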
HP1b binding inh: HP1-beta chromodomain-methylated histone interaction inhibition; P83916; AlphaScreen HP1-beta / biotin-H3K9me3 peptide binding; Potency, µM (titrated, usually from 114 µM), without a hit: top-dose activity change, negative = inhibition, usual class: inhibitors; 390,000 tested, 0.56% active; AID 540317; further: nearly all actives have a fitted effect of over 70% in size
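AlphaScreen: HP1-beta (50 nM) preformed 30 min with biotin-H3(1-18)K9me3 peptide (50 nM) in PBS pH 7.4, 0.01% Tween-20. Compound added for 30 min at RT, then streptavidin donor/nickel chelate acceptor beads (10 ug/mL) for 30 min.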
G9a block: inhibitors of human histone lysine methyltransferase G9a; Q96KQ7; G9a H3K9 monomethylation, AlphaScreen, 2 h; Potency, µM (top dose mostly 102 µM), without a hit: at the highest dose activity, negative = inhibition, usual class: inhibitors; 350,000 tested, 8.8% active; AID 504332; further: on the % scale 0 is the no-effect control and ±100 the full control effect; nearly all actives have a fitted effect of over 75% in size
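Step 1: enzyme (final 20 nM) with compound, 15 min RT. Step 2: substrate peptide 500 nM and SAM 20 uM, 2 h RT. Step 3: anti-H3K9me1 antibody and AlphaScreen beads, 10 min, then plate read.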
L3MBTL1 block: inhibitors of human L3MBTL1. Q9Y468. 230,000 tested, 0.66% active. AlphaScreen L3MBTL1–H3K9me1 peptide binding. Potency, µM (highest dose often 57.1 µM), inactives show at the top dose activity, negative = inhibition, usual class: inhibitors; further: on the % scale 0 is the no-effect control and ±100 the full control effect; nearly all actives have a fitted effect of over 60% in size
Target sequence (Q9Y468 whole entry, looked up): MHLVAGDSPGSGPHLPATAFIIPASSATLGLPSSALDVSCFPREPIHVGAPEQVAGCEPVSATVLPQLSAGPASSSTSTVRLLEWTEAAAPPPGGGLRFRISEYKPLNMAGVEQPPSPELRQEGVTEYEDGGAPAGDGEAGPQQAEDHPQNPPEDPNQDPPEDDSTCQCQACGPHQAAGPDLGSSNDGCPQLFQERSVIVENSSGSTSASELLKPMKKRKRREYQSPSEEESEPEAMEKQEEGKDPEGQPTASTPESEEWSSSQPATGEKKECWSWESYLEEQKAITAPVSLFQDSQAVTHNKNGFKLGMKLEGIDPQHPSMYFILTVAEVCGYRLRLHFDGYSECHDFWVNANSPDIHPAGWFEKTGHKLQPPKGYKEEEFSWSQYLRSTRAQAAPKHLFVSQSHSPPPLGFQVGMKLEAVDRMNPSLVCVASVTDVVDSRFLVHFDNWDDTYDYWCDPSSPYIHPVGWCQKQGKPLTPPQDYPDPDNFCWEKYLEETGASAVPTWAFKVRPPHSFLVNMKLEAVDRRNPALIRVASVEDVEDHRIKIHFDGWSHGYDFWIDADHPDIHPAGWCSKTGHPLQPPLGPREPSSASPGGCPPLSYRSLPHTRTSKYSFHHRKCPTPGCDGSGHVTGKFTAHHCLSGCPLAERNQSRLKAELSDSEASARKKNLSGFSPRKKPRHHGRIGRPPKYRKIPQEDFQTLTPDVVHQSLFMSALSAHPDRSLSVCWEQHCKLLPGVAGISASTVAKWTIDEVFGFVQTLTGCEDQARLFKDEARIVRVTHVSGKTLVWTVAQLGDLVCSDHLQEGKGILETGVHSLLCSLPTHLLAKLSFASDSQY
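L3MBTL1 (50 nM) pre-complexed 30 min with biotinylated H3(1-15)K9me1 peptide (75 nM), then compounds added for 30 min at room temperature; AlphaScreen streptavidin donor/nickel chelate acceptor beads (10 ug/mL final) read after 30 min dark incubation.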
Sfp PPTase inh: blocks B. subtilis Sfp PPTase activity; Potency, µM, for inactives: largest response in the series, negative = inhibition, actives largely listed as inhibitors; AID 1490; Biochemical Sfp PPTase activity, qHTS; 310,000 tested, 3.5% active; Q9F4F7;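 further: the enzyme is Sfp with the accession as filed and its product quenches rhodamine fluorescence; 0% = enzyme reaction without inhibitor and -100% = no enzyme wells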
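Fluorescence-quenching assay: 15 nM Sfp-PPTase preincubated 15 min at room temperature with compound, then 5 uM rhodamine-CoA and 12.5 uM BHQ-2-labelled YbbR peptide added. Fluorescence (ex 525/em 598 nm) read at start and after 30 min; difference gives rate.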
Starred values were filed as active, the others as inactive; ? = inconclusive; nt = no result shown; ! = not active in a repeat; [ ] = another dose, or the depositor's remark. This is a sample that favours compounds with a hit; in the whole collection about 12% have one here. The call rests on the fitted dose curve; in most records, active means well fitted curve in the direction sought with a large enough effect; inconclusive means small, poorly fitted or top-dose-only effect, or another doubt; inactive means no such curve, though single readings can be large; an effect the other way counts as inactive or inconclusive. Potency means the concentration at half of the fitted maximal effect.

SMILES | JMJD2A Tudor | BAZ2B inh | HP1b binding inh | G9a block | L3MBTL1 block | Sfp PPTase inh
CC(C)(C)OC(=O)N1CCC[C@H]1C(=O)N/N=C/c1cccc2cccnc12 | -15% | ? | 34% | 4% | -11% | 45µM*
C=Cc1ccc(Cn2c(=O)cc(C)c3c(C)nn(-c4ccccc4)c32)cc1 | 38% | 19% | 121% | 39%[59 µM] | nt | nt
Cc1cc(=O)n(Cc2cccc(Br)c2)c2c1c(C)nn2-c1ccccc1 | 49% | 2% | 126% | 16%[59 µM] | nt | nt
O=C(O)C(c1ccccc1)C(c1ccccc1)c1ccccc1 (stereo not drawn) | -5% | 50µM* | 51% | -48% | nt | 13%
O=C(CSc1n[nH]c(=O)n1C1CC1)N1N=C(c2ccc(Cl)cc2)CC1c1ccco1 (stereo not drawn) | -34% | -34% | 2% | -3%[12.7 µM] | nt | 4%
Cc1ccc(-c2nc3c(C)cccn3c2Nc2ccccc2C)s1 | 45µM* | 16µM* | ? | 14µM* | nt | nt
Cc1ccc(C2C(/C=C3/SC(=S)NC3=O)=C(c3cccs3)Oc3ccccc32)cc1 (stereo not drawn) | 35µM* | 25µM* | ? | 32µM* | nt | -8%
CCCCNc1oc(-c2ccc(COc3ccccc3C)o2)nc1C#N | -19% | -34% | 10% | ? | nt | nt
CCNc1ccc(Br)cc(C(=O)/C=C/c2ccc3c(c2)OCO3)c1=O | 45µM* | 22µM* | 20µM* | nt | 20µM* | -81%
Cc1cc(C)c(NC(=O)CSc2ccc(-c3cccnc3)nn2)c(C)c1 | -20% | -2% | 31% | 25% | nt | 56µM*
CN1CC[C@@]2(CCCN(C(=O)c3cc(C(F)(F)F)cc(C(F)(F)F)c3)C2)C1 | nt | nt | nt | 5%[12.7 µM] | nt | 22%
CCOc1ccc(S(=O)(=O)Nc2cccc(C(=O)N3CC(C)OC(C)C3)c2)cc1 (stereo not drawn) | -11% | 0% | 13% | 1% | -14% | nt
CCN(CC)CCCC(C)n1c(-c2ccccc2)nc2c(N(CCOC)CCOC)nc(C)nc21 (stereo not drawn) | nt | nt | nt | nt | nt | 22%
NS(=O)(=O)c1ccc(NS(=O)(=O)c2ccc(C3CNC(=O)C3)cc2)cc1 (stereo not drawn) | 50µM* | -2% | 8% | -35% | nt | 14%
COC(=O)c1cc(NS(=O)(=O)c2ccc(N3CCCCC3)c([N+](=O)[O-])c2)cc(C(=O)OC)c1 | ? | ? | -28% | ? | -22% | 8%
c1ccc(C2=Nn3c(Cn4nnc5ccccc54)nnc3SC2)cc1 | -7% | -5% | 27% | ? | -2% | 24%
C=CCn1c(/N=C/c2ccc(N(C)C)cc2)nc2ccccc21 | ? | ? | -10% | 45µM* | -3% | 13%
CCn1c(SCC(=O)c2ccc(OC)cc2)nnc1C(C)NC(=O)c1ccc(OC)cc1 (stereo not drawn) | -15% | -6% | 25% | 45µM* | -1% | -29%
CCn1c(SCC(=O)NCc2ccco2)nnc1-c1cccs1 | -18% | ? | 30% | ? | 0%[11.4 µM] | 14µM*
CCCc1cc2c(n1Cc1cc(F)cc(F)c1)C(C)C1CN(C(=O)c3ccccc3)C(C)(C(=O)OC)C21 (stereo not drawn) | nt | nt | nt | nt | nt | 3%
NS(=O)(=O)c1ccc(N/C=C\C(=O)c2ccc(F)cc2)cc1 | -4% | -13% | 12% | 5% | -23% | -20%
Cc1ccc(Cc2nc3ccccc3nc2SCC(=O)N2CCCc3ccccc32)cc1 | -18% | 4% | 25%[57 µM] | 15%[59 µM] | nt | nt
O=C(CSc1nnc(NC(=O)c2ccc(S(=O)(=O)N3CCOCC3)cc2)s1)Nc1ccccc1C(F)(F)F | -3% | 11% | 16% | 22%[59 µM] | 6% | 17%
Cc1cc(SCC(=O)N/N=C/c2ccc(O)c(O)c2O)c(C)cc1Br | 50µM* | -26% | ? | ? | nt | 10µM*
Cc1ccc(C2=NNC(=Nc3ccc(F)cc3)SC2)cc1 | ? | ? | ? | ? | -8% | ?
SMILES | JMJD2A Tudor | BAZ2B inh | HP1b binding inh | G9a block | L3MBTL1 block | Sfp PPTase inh
O=C1COCCN1 | -10% | nt | 24% | nt | nt | -1%
CC(C)(C)C(=O)Nc1nnc(SCc2ccc(F)cc2)s1 | 6% | 6% | 27% | 8% | nt | 6%
Cc1cccc(OCc2nnc(SCC(=O)Nc3ccc(N4CCOCC4)cc3)o2)c1 | -5% | 1% | 25% | 11%[59 µM] | nt | 17%
O=C(c1ccc2c(c1)N(Cc1ccc(Cl)cc1)C(=O)c1ccccc1S2=O)N1CCCCC1 (stereo not drawn) | -10% | -17% | 25% | 3%[59 µM] | nt | nt
O=C1C2C3C=CC(C2C(=O)N1c1ccc(O)cc1)C1C2C(=O)N(c4ccc(O)cc4)C(=O)C2C31 (stereo not drawn) | -15% | -24% | 27% | 50µM* | nt | 13%
Cc1ccc(Cn2ccc(=O)c(OCc3c(Cl)cccc3Cl)c2C)cc1 | 15% | ? | 62% | 81% | nt | 18µM*
O=C(NC1CCSc2ccccc21)c1ccc([N+](=O)[O-])cc1 (stereo not drawn) | -15% | -26% | 31% | -11% | nt | 18%
COc1ccc(N=Cc2c(O)c3ccccc3oc2=O)cc1 | 1% | 2% | 27% | ? | 7% | 0%
N#CC(C#N)=C1C=C2C=C(N3CCCCC3)CCC2CC1 (stereo not drawn) | ? | 45µM* | ? | ? | -9% | -10%
Cc1cccc(C(=O)NC(=S)NNC(=O)c2cccs2)c1 | 25µM* | 11% | ? | 7.1µM* | -3% | 1%
COC(=O)Cc1c(C)c2cc3c(c(C)c2oc1=O)OCN(CCc1ccccc1F)C3 | -26% | -7% | 43% | -2%[59 µM] | nt | nt
CN(C)c1ccc(/C=C2\C(=O)Nc3ccccc32)c2ccccc12 | nt | nt | nt | nt | nt | -22%
Cc1cccc(OCCCCNCc2ccccc2)c1 | -11%[11.4 µM] | 50µM* | ? | 13µM* | nt | -23%
COc1ccc(NC(=O)CSc2nc3c(oc4ccccc43)c(=O)n2-c2ccccc2)cc1OC | -8% | -2% | 39% | 0%[59 µM] | nt | nt
